The source of these data is PubChem BioAssay (NCATS).

For test [1], the target named is Catechol O-methyltransferase (Homo sapiens) (UniProt P21964). Put plainly: Confirmatory Screen for Target Class Profiling of Small Molecule Inhibitors of Methyltransferases (AID 1745852; calls by dose curve; also: potency is read from the fitted curve at half-maximal effect; as to activity change, negative = inhibition: % is scaled to controls: 0 for no effect and ±100 for the full control effect). The settings on record: MTase-Glo luminescence, SAH detection, recombinant enzyme; measured here: COMT max response; stronger effect = lower value.
Catechol O-methyltransferase (Homo sapiens), sequence (P21964 whole entry, looked up): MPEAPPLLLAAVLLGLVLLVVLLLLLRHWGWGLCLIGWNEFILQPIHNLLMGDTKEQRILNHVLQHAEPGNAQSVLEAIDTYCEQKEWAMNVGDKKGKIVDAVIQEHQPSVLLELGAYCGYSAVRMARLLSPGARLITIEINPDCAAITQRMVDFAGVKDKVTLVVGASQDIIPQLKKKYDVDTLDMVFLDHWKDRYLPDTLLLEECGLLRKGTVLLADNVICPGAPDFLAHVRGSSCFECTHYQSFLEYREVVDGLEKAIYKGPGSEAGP
The target of test [2] is Guanidinoacetate N-methyltransferase (Homo sapiens) (UniProt Q14353). The description is as above. Particulars: MTase-Glo luminescence, SAH detection, recombinant enzyme; activity change, negative = inhibition: at 57.3 µM (top of the series) unless noted.
Test [3] deals with Nicotinamide N-methyltransferase (Homo sapiens) (UniProt P40261). The test is described as above. Particulars: MTase-Glo luminescence, SAH detection, recombinant enzyme; measured here: NNMT max response; stronger effect = lower value.
Nicotinamide N-methyltransferase (Homo sapiens), sequence (P40261 whole entry, looked up): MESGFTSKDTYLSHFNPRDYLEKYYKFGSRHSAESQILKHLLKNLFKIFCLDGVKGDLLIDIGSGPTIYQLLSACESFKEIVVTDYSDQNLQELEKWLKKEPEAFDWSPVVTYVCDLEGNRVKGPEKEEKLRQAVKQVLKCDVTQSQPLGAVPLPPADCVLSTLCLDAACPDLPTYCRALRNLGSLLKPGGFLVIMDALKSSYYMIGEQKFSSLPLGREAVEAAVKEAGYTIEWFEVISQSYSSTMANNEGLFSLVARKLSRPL
For test [4], the target named is Phenylethanolamine N-methyltransferase (Homo sapiens) (UniProt P11086). The test is described as above. Particulars: MTase-Glo luminescence, SAH detection, recombinant enzyme; measured here: PNMT max response; stronger effect = lower value.
Phenylethanolamine N-methyltransferase (Homo sapiens), sequence (P11086 whole entry, looked up): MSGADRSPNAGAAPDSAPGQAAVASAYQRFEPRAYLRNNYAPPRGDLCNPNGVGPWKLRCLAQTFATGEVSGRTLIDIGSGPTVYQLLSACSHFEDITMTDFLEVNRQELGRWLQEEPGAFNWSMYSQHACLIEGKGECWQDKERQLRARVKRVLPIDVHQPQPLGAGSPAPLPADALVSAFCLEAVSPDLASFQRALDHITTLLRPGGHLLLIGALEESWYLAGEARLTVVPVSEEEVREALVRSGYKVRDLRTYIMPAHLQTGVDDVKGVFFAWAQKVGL
For test [5], the target named is Glutathione peroxidase 1 (Homo sapiens) (UniProt P07203). Put plainly: Primary qHTS Assay for Inhibitors of Recombinant Selenoprotein Glutathione Peroxidase 1 (GPX1) (AID 1845191). Also: nearly all actives have a fitted effect of over 65% in size. The settings on record: recombinant GPX1, GR-coupled NADPH fluorescence, 15 min; series mostly up to 48.8 µM. The procedure, abridged:
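NADPH consumption tracked by fluorescence at 340/450 nm between t=0 and t=15 min, room temperature. Final mix: 10 nM GPX1, 100 nM glutathione reductase, 1 mM GSH, 0.5 mM NADPH, 0.5 mM cumene hydroperoxide, 0.01% BSA; 30 min compound–enzyme preincubation.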

The target of test [6] is Phospholipid hydroperoxide glutathione peroxidase GPX4 (Homo sapiens) (UniProt P36969). Kind of test: Primary qHTS Assay for Inhibitors of Recombinant Selenoprotein Glutathione Peroxidase 4 (GPX4) (AID 1845192). Also: nearly all actives have a fitted effect of over 65% in size. Also: potency is read from the fitted curve at half-maximal effect. As to activity change, negative = inhibition: % is scaled to controls: 0 for no effect and ±100 for the full control effect. Particulars: recombinant GPX4, GR-coupled NADPH fluorescence, 15 min; series mostly up to 50 µM. The procedure, abridged:
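NADPH consumption followed by fluorescence at 340/450 nm, t=0 and after 15 min at room temperature. Reaction started with cumene hydroperoxide (0.5 mM final) after 30 min compound–GPX4 preincubation; final 200 nM GPX4, 100 nM GR, 1 mM GSH, 0.5 mM NADPH.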

In test [7] the target is Luciferin 4-monooxygenase (Photinus pyralis) (UniProt P08659). Put plainly: Primary firefly luciferase (FLuc) qHTS assay for identification of artifact compounds. (AID 1845220). Also: nearly all actives have a fitted effect of over 60% in size.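 As to activity change, negative = inhibition: plate controls were DMSO vehicle for no effect and no enzyme for full effect.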 The settings on record: purified firefly luciferase, luminescence, 5 min; series mostly up to 54.1 µM. The procedure, abridged: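 Cell-free, 1536-well qHTS. Buffer pH 7.6 with 0.01% Tween-20 and 0.05% BSA; 10 uM D-luciferin, 10 uM ATP; 10 nM P. pyralis luciferase; luminescence after 5 min.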

Test [8] in a line: Primary fluorescence-based thiol-reactive (MSTI) qHTS assay for identification of artifact compounds. (AID 1845221).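 Also: thiol-reactive compounds lower the probe fluorescence signal; nearly all actives have a fitted effect of over 65% in size.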 Particulars: MSTI thiol-reactivity probe, 1 h; series mostly up to 53.8 µM. An outline of the steps: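 qHTS titration of compound; 4 uM MSTI, PBS pH 7.4, 2% DMSO; 1 h RT, dark; fluorescence 525/598 nm; normalized to Acetyl-MSTI and MSTI; 4-parameter Hill fit.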

Test [9] concerns Nanoluciferase (engineered Oplophorus gracilirostris luciferase). Kind of test: Primary Nanoluciferase (NLuc) qHTS assay for identification of artifact compounds. (AID 1845222).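 Also: 0% = DMSO and -100% = no enzyme.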 Particulars: NLuc-conditioned medium, Nano-Glo luminescence, 5 min; series mostly up to 54.1 µM. An outline of the steps: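 Compounds are pinned into diluted (1:55) conditioned medium of NLuc-expressing S16 cells and held 15 min at room temperature protected from light. Nano-Glo substrate follows, and luminescence is read 5 min later.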
On the technique in general: Quantitative high-throughput screening tests each substance at several concentrations.

A short description of test [10]: Primary redox qHTS assay for identification of artifact compounds. (AID 1845223). Particulars: Amplex Red/HRP redox cycling with DTT, fluorescence; series mostly up to 53.8 µM. An outline of the steps: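 Redox-cycling detection via DTT (250 uM final) oxidation coupled to Amplex Red (25 uM)/HRP (250 mU/mL) in HBSS. 15 min preincubation plus 30 min after DTT, room temperature. Ex/Em 525/598 nm; 4-parameter Hill fit against DMSO and 10 uM DA3003.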

Test [11] can be described thus: Quantitative High-Throughput drug screen in 47 multiple myeloma cell lines against the NCATS MIPE library collection: FR4_PLB cell viability assay (AID 1918924; also: nearly all actives have a fitted effect of over 35% in size; also: potency is read from the fitted curve at half-maximal effect). Particulars: FR4_PLB myeloma cells viability, CellTiter-Glo ATP, 48 h; series mostly up to 45.8 µM. The procedure, abridged:
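Myeloma cells (500 per well) were exposed to MIPE 4.0 compounds by pin transfer and incubated 48 hours at 37C, 5% CO2. Viability was read as ATP by CellTiter-Glo luminescence, normalised to DMSO (100%) and media-only (0%) wells.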
A general note: ATP-based viability assays read luminescence as a measure of living cells.

Where “and” joins values, the source holds several entries; their conditions need not be identical. Equal values may be shown once. Inconclusive results are not listed. Calls of active or inactive are those of the source. Unless noted, calls follow the shape of the dose curve; as a rule, active = well fitted curve in the direction sought with a large enough effect; inconclusive = small, poorly fitted or top-dose-only effect, or another doubt; inactive = no such curve, though single readings can be large; an effect the other way counts as inactive or inconclusive.

Phospholipid hydroperoxide glutathione peroxidase GPX4 (Homo sapiens), sequence (P36969 whole entry, looked up): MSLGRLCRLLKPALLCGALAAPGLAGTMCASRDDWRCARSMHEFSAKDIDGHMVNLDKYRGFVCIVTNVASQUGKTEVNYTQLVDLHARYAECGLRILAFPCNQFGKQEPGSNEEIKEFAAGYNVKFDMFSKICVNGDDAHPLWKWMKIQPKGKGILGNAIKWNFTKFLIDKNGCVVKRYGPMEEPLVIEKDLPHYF
Glutathione peroxidase 1 (Homo sapiens), sequence (P07203 whole entry, looked up): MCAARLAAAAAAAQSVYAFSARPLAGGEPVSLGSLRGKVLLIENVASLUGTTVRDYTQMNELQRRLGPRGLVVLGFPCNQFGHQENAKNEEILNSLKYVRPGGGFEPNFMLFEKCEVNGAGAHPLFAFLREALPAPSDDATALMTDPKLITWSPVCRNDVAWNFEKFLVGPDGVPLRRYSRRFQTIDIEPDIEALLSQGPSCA

Consider `COc1cc2c(NC3CCN(C(C)C)CC3)nc(C3CCCCC3)nc2cc1OCCCN1CCCC1`, for which the activity in test [1] is -9%; in test [3] it was -39.8%; in test [4] it was -4.49%. For the same molecule, in test [2], the activity change, negative = inhibition is -6.26%. Besides, the Potency entry in test [5], in test [6], in [7], in [8], in [9] and in test [10] was “inactive” in each case. Besides, the Potency in [11] was 7.43 µM (active).
As for `COCCOc1ccc2c(c1)ncn2-c1ccc2cccc(N3CCC(N)CC3)c2n1`, the activity is -17.6% in test [1], -9.06% in test [3] and -17.7% in test [4]. Further, the Potency in test [2] was 48.2 µM (active). Moreover, the Potency entry in test [5], in test [6], in [7], in test [8] and in [9] was “inactive” throughout.
`C[C@@H](Oc1cc(-c2cnn(C3CCNCC3)c2)cnc1N)c1c(Cl)ccc(F)c1Cl`: the activity in test [1] was -38.2% and -62.1%; in [3] it was -57.8% and -68.4%; in test [4] it was -33.1% and -60.2%. Moreover, the Potency in test [2] was 27.1 µM (active); in test [11], 18.7 µM (active). For the same molecule, the Potency entry in [5], in [6], in test [8], in test [9] and in [10] was “inactive” in each case.
As to `Cn1c(CNc2ccc(C(=N)N)cc2)nc2cc(C(=O)N(CCC(=O)O)c3ccccn3)ccc21`, the activity is -2.15% in [1], -1.22% in [3] and -0.426% in [4]. Also, in test [2], the activity change, negative = inhibition was 1.99%. In addition, the Potency result in test [6], in test [7], in test [8], in [9], in test [10] and in [11] was “inactive” each time.
Regarding `Nc1ncnc2c1c(-c1cnc3[nH]ccc3c1)nn2C1CCCC1`, the results for the activity in test [1], in test [3] and in [4] were -9.35%, -56.1% and -52.4%, respectively. Moreover, the activity change, negative = inhibition in [2] is 0.397%. Moreover, the Potency result in [5], in test [6], in test [8], in test [9] and in test [10] was “inactive” in each case.
Take `Cc1c(C)n(Cc2ccc(-c3ccccc3C(=O)O)cc2)c2ccc(C(=O)N[C@@H](C)c3ccc([N+](=O)[O-])cc3)cc12`: the results for the activity in test [1], in [3] and in test [4] were -7.34%, -14.9% and -11.9%, respectively. The activity change, negative = inhibition in [2] was -10.2%. Moreover, the Potency result in test [5], in test [7], in test [8], in [9], in test [10] and in test [11] was “inactive” in each case. The Potency in test [6] was 9.04 µM (active).
Turning to `CC[C@@H]1C(=O)N(C)c2cnc(Nc3ccc(C(=O)NC4CCN(C)CC4)cc3OC)nc2N1C1CCCC1`, the figures for the activity in test [1], in test [3] and in test [4] were -18.1%, -45.4% and -31.6%, respectively. In addition, the Potency in [2] was 21.7 µM (active); in [11], 0.0235 µM (active). In addition, the Potency result in [5] and in test [6] was “inactive” throughout.
Regarding `CCn1nnc2c(N3CCOCC3)nc(-c3ccc(NC(=O)Nc4ccc(C(=O)N5CCN(C)CC5)cc4)cc3)nc21`, the activity in test [1] was -6.26%; in test [3] it was -65.9%; in test [4], -1.56%. Further, the activity change, negative = inhibition in [2] is 0%. Also, the Potency result in [5], in test [6], in test [8], in test [9] and in test [10] was “inactive” throughout. In test [11], the Potency is 0.0074 µM (active).
